Measured values from PubChem BioAssay (NCATS).
Inconclusive results are not listed. A call without a number means that no potency is given here. Activity calls are given as the source filed them. Calls come from the whole dose curve; as a rule, active = well fitted cell-killing curve with a large enough effect; inconclusive = small, poorly fitted or top-dose-only effect, or effect the other way; inactive = no such curve, though single readings can be large or run the other way.

test: Quantitative High-Throughput drug screen in 47 multiple myeloma cell lines against the NCATS MIPE library collection: OCIMY1_PLB cell viability assay (AID 1918979); details: OCI-MY1 myeloma viability, CellTiter-Glo ATP, 48 h; series mostly up to 45.8 µM; note: nearly all actives have a fitted effect of over 35% in size
Description: PI: Beverly A. Mock Ph.D.
Laboratory of Cancer Biology and Genetics,
Center for Cancer Research, National Cancer Institute,
National Institute of Health, Bethesda, Maryland
Drug resistance and disease progression are common in multiple myeloma (MM) patients, underscoring the need for new therapeutic combinations. […] We hypothesized that effective combinations would reduce MYC expression and enhance p16 activity. […] These preclinical data identify potentially useful drug combinations for evaluation in drug-resistant MM and reveal potential mechanisms of combined drug sensitivity.
Described herein is the primary MIPE qHTS used to cherrypick compounds. Validated compounds were then further tested for potential synergistic activiy.
[1] Peat TJ, Gaikwad SM, Dubois W, Gyabaah-Kessie N, Zhang S, Gorjifard S, Phyo Z, Andres M, Hughitt VK, Simpson RM, Miller MA, Girvin AT, Taylor A, Williams D, D'Antonio N, Zhang Y, Rajagopalan A, Flietner E, Wilson K, Zhang X, Shinn P, Klumpp-Thomas C, McKnight C, Itkin Z, Chen L, Kazandijian D, Zhang J, Michalowski AM, Simmons JK, Keats J, Thomas CJ, Mock BA. Drug combinations identified by high-throughput screening promote cell cycle transition and upregulate Smad pathways in myeloma. Cancer Lett. 2023 Aug 1;568:216284. doi: 10.1016/j.canlet.2023.216284. Epub 2023 Jun 24. PMID: 37356470; PMCID: PMC10408729.
SEQUENCE No. (e.g., 1, 2, 3, etc.); […] (e.g., Cells, Incubation, Reagent, etc.); VALUE and DESCRIPTION.
1; Cells; 5 uL; white, solid bottom 1536-well Greiner assay plate.
2; Compounds; 23 nL; Kalypsis pin tool (Wako USA) equipped with a 1536-well pin head to transfer to the assay plates.
3; Incubation; 48 hours; 37C incubation.
4; Reagent;5uL; CellTiter Glo (Promega).
5; Detector; 425V; Luminescence; Viewlux PerkinElmer.
NOTES (numbers refer to Sequence numbers above)
1. The cell-based screening methods employed in this study were like those previously published. Briefly, the corresponding myeloma cell lines were screened in 1,536-well plates with 500 cells, 5-uL per well for inhibition of cell viability (assessed by measuring ATP levels with CellTiterGlo).
2. NCATS MIPE 4.0 library of approved and investigational drugs were added using the Kalypsis pin tool. Wells treated with DMSO only for 100% viability and media only for 0% viability were used as controls.
3. The assay plates were covered and incubated for 48 hours in a 37C, 5% CO2 incubator with controlled humidity.
4. After 48 hours, CellTilter-GloTM luminescent substrate mix (Promega) reagent was added to the assay plate and plates we incubated for 5 min at room temperature.
5. Signal was measured as median relative luminescence units on a ViewLux (PerkinElmer) multiplate reader.
[1] Heske CM, Davis MI, Baumgart JT, Wilson K, Gormally MV, Chen L, Zhang X, Ceribelli M, Duveau DY, Guha R, Ferrer M, Arnaldez FI, Ji J, Tran HL, Zhang Y, Mendoza A, Helman LJ, Thomas CJ. Matrix Screen Identifies Synergistic Combination of PARP Inhibitors and Nicotinamide Phosphoribosyltransferase (NAMPT) Inhibitors in Ewing Sarcoma. Clin Cancer Res. 2017 Dec 1;23(23):7301-7311. doi: 10.1158/1078-0432.CCR-17-1121. Epub 2017 Sep 12. PMID: 28899971; PMCID: PMC6636827.
Potency is the fitted concentration of half-maximal effect.

Compound | Potency
O=C1c2c(O)cccc2[C@@H]([C@@H]2O[C@H](CO)[C@@H](O)[C@H](O)[C@H]2O)c2cc(CO)cc(O)c21 | inactive
Nc1nc2c(c(=O)[nH]1)N(C=O)[C@H](CNc1ccc(C(=O)N[C@@H](CCC(=O)O)C(=O)O)cc1)CN2 | inactive
Cc1cc(-c2nnc3n2CCCCC3)c(C)n1-c1ccccc1 | 0.0012 µM (active)
COc1cccc2c1C(=O)c1c(O)c3c(c(O)c1C2=O)C[C@@](O)(C(=O)CO)C[C@@H]3O[C@H]1C[C@H](N)[C@H](OC2CCCCO2)[C@H](C)O1 (stereo not given in full) | 14.8 µM (active)
COc1cc(O)c2c(c1)C1OC1C[C@H](O)[C@H](O)C(=O)C=CC[C@H](C)OC2=O (stereo not given in full) | 5.26 µM (active)
c1cc(N[C@@H]2CCNC2)nc(-c2cnc3ccc(-c4cn[nH]c4)cn23)c1 | inactive
CC(Oc1ccc(O)cc1)(P(=O)(O)O)P(=O)(O)O | inactive
C[C@H](O)[C@@H]1C(=O)N2C(C(=O)O)=C(S[C@@H]3CN[C@H](CNS(N)(=O)=O)C3)[C@@H](C)[C@@H]12 | inactive
O=C(Nc1ccc(Oc2ccnc3[nH]ccc23)c(F)c1)c1cccn(-c2ccc(F)cc2)c1=O | inactive
C=C1C(=CC=C2CCC[C@]3(C)[C@@H]([C@H](C)CCCC(C)(C)O)CC[C@@H]23)C[C@@H](O)C[C@@H]1O | inactive
CO[C@@H]1[C@@H](O)[C@H](O)[C@@H](n2c3c(Cl)cccc3c3c4c(c5c6cccc(Cl)c6[nH]c5c32)C(=O)NC4=O)O[C@@H]1CO | 2.35 µM (active)
CC(C)(O)[C@H]1CC[C@@](C)([C@H]2[C@@H](O)C[C@@]3(C)[C@@H]4C[C@H](O[C@@H]5O[C@H](CO)[C@@H](O)[C@H](O)[C@@H]5O)[C@H]5C(C)(C)[C@@H](O[C@@H]6OC[C@@H](O)[C@H](O)[C@@H]6O)CC[C@@]56C[C@@]46CC[C@]23C)O1 | inactive
O=C(CCCCCCC(=O)Nc1cccnc1)NO | 14.8 µM (active)
COc1cccc2c1C(=O)c1c(O)c3c(c(O)c1C2=O)C[C@@](O)(C(=O)CO)C[C@H]3O[C@H]1C[C@H](N)[C@H](O)[C@H](C)O1 | 0.296 µM (active)
C[C@H](NC(=O)C(C#N)=Cc1cccc(Br)n1)c1ccccc1 | 7.43 µM (active)
Cc1ccc(O)c(C(CCN(C(C)C)C(C)C)c2ccccc2)c1 (stereo not given) | inactive
C[N+]1(C)[C@@H]2C[C@@H](OC(=O)C(O)(c3cccs3)c3cccs3)C[C@H]1[C@@H]1O[C@@H]12 | inactive
C=C[C@@H]1CN2CCC1C[C@H]2[C@H](O)c1ccnc2ccc(OC)cc12 (stereo not given in full) | inactive
CC(=O)O[C@H]1C[C@@H]2CC[C@H]3[C@H]4C[C@H]([N+]5(C)CCCCC5)[C@@H](OC(C)=O)[C@@]4(C)CC[C@@H]3[C@@]2(C)C[C@H]1N1CCCCC1 | inactive
OC[C@@H](O)[C@@H](O)[C@H](O)[C@@H](O)CO | inactive

Compound | Potency
CC(C)N(CC[C@H](c1ccccc1)c1cc(CO)ccc1O)C(C)C | inactive
C=CC(=O)Nc1ccc2ncnc(Nc3ccc(OCc4cccc(F)c4)c(Cl)c3)c2c1 | 14.8 µM (active)
CC(=O)N[C@H]1[C@@H]([C@H](O)[C@H](O)CO)OC(C(=O)O)=C[C@@H]1N=C(N)N | inactive
C=C1C[C@@]2(O)O[C@@]3(C[C@H]2C(C)C)[C@H](C)CC[C@H]13 | inactive
Nc1ccc(C(=O)Nc2cccc(-c3nc(N4CCOCC4)c4oc5ncccc5c4n3)c2)cn1 | 16.6 µM (active)
NC(=O)N1CCC(CC(=O)N2CCC([C@H]3c4ncc(Br)cc4CCc4cc(Cl)cc(Br)c43)CC2)CC1 | 20.9 µM (active)
Cn1cc(C[C@@H](N)C(=O)O)c2ccccc21 | inactive
O=C1NC(=O)C(=Cc2ccc3nccc(-c4ccncc4)c3c2)S1 | 0.235 µM (active)
C=C1C(=O)O[C@H]2[C@@H]1CCC(C)=CCC[C@@]1(C)O[C@@H]21 | 5.26 µM (active)
CCc1c(O)cc(O)c(C(=O)c2ccc(OCCN3CCOCC3)c(OC)c2)c1CC(=O)N(CCOC)CCOC | 16.6 µM (active)
C[C@@H]1CC[C@@]2(OC1)OC1CC3C4CC=C5CC(O)CCC5(C)C4CCC3(C)C1[C@@H]2C (stereo not given in full) | inactive
Cc1ccc2nc(NCCN)c3ncc(C)n3c2c1 | 14.8 µM (active)
OCc1ccccc1O[C@@H]1O[C@H](CO)[C@H](O)[C@H](O)[C@H]1O | inactive
C=CCNc1c(O)cc2c(O)c1C[C@@H](C)C[C@H](OC)[C@@H](O)[C@@H](C)C=C(C)[C@H](OC(N)=O)[C@@H](OC)C=CC=C(C)C(=O)N2 | 1.48 µM (active)
COc1cccc2c1C(=O)c1c(O)c3c(c(O)c1C2=O)C[C@@](O)(C(C)=O)C[C@H]3O[C@H]1C[C@H](N)[C@H](O)[C@H](C)O1 | 0.332 µM (active)
N#CC(=Cc1ccc(O)c(O)c1)C(=O)NCc1ccccc1 | inactive
C[C@H](NCc1ccc(OCc2cccc(F)c2)cc1)C(N)=O | 10.5 µM (active)
CCC[C@H]1C[C@H](C(=O)N[C@@H]([C@@H]2O[C@@H](SC)[C@@H](O)[C@@H](O)[C@@H]2O)[C@H](C)Cl)N(C)C1 | inactive
CC(C)(C)[N+]([O-])=Cc1ccc(S(=O)(=O)O)cc1S(=O)(=O)O | inactive
COc1cc([C@@H]2c3cc4c(cc3[C@@H](O[C@@H]3O[C@@H]5CO[C@@H](c6cccs6)O[C@@H]5[C@H](O)[C@@H]3O)[C@H]3COC(=O)[C@H]23)OCO4)cc(OC)c1O | 8.33 µM (active)
